PBM binding z-score data for 16 sequences are collected here from the supplement of paper PMC6555819.

Experiment in all cases: PBM binding z-score (relative to random genomic background probes); higher = stronger binding; sequences stand for … in GC…GCGATTGACAGCGTAGAATGAAGG
Assay [1] concerns RARb homodimer (NR concentration 270 nM). The procedure, abridged:
(§1)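 Each nuclear receptor dimer, without ligand, was incubated for 1 h on custom Agilent 4×180K protein-binding microarrays. Binding was detected with antibodies against each partner (one per run), and scanned fluorescence was regression-normalized. The binding z-scores are referenced to random human genomic background probes.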

Assay [2] has as its system RARg:RXRa (NR concentration 270 nM, RXRa partner concentration 90 nM). In short, it runs like this: as §1
For assay [3], the system named is RARg homodimer (NR concentration 270 nM). In short, it runs like this:
as §1

For assay [4], the system named is RXRa DBDmut IVT, anti-RXR (DBD mutation: RXRa K156A/R161A, NR concentration 90 nM). In short, it runs like this: as §1
For assay [5], the system named is RXRa homodimer (NR concentration 180 nM). The procedure, abridged:
as §1

For assay [6], the system named is THRa:RXRa (NR concentration 90 nM, RXRa partner concentration 90 nM). In short, it runs like this: as §1
Assay [7] deals with THRa homodimer (NR concentration 90 nM). In short, it runs like this: as §1
Assay [8] deals with VDR:RXRa (NR concentration 270 nM, RXRa partner concentration 90 nM). In short, it runs like this:
as §1

Assay [9] has as its system VDR homodimer (NR concentration 270 nM). The procedure, abridged: as §1

As for CCTTACGGGTCAAGAGGTTATAGCACGACGAGCG, the PBM binding z-score turned out to be 3.87 in assay [1]; 6.11 in assay [2]; 4.75 in assay [3]; 0.748 in assay [4]; 6.11 in [5]; 2.92 in assay [6]. The PBM binding z-score in assay [7] was found to be 0.0618; in [8], 4.09; in assay [9], 1.17.
Take TGTCAAAGTTCAAAGGTAACTTAAGTATCCACAC: the PBM binding z-score was 3.71 in assay [1]; 6.26 in assay [2]; 6.11 in assay [3]; 4.5 in assay [4]; 7.54 in assay [5]; 3.6 in [6]. Besides, the PBM binding z-score is -0.309 in [7], 5.09 in assay [8] and 4.03 in [9].
On to ATATGCAGGTTACATCCGGGTCATTCAGGCTATG, for which the PBM binding z-score was 2.86 in assay [1]; 4.04 in assay [2]; 2.1 in [3]; 0.784 in assay [4]; 3.53 in assay [5]; 3.97 in assay [6]. Besides, the figures for the PBM binding z-score in assay [7], in [8] and in assay [9] were 2.19, 4.47 and 2.77, respectively.
As for TATCCTAGGTCATTCAGGGGCCAGTATAGAAAGC, the PBM binding z-score was 3.68 in assay [1]; 6.44 in assay [2]; 4.99 in assay [3]; 2.55 in assay [4]; 3.59 in assay [5]; 3.76 in assay [6]. Also, the PBM binding z-score in assay [7] was 1.57; in assay [8], 3.57; in [9], 2.01.
As to TCGAATAGGTTAGGGGCATTCAGAATGGCGTCGA, the PBM binding z-score in assay [1] turned out to be 1.08; in [2], 0.753; in assay [3], 0.9; in assay [4], 1.19; in [5], 1.15; in assay [6], 0.948. Further, the PBM binding z-score amounted to 0.436 in assay [7], 0.8 in assay [8] and 0.995 in assay [9].
As for TCTATTAGTTGATGAGGGCAACCGAAACAGCGGA, the PBM binding z-score in assay [1] was found to be 1.27; in assay [2], 0.771; in assay [3], 0.907; in [4] it was 1.31; in [5], 1.06; in [6], 1.68. For the same sequence, the PBM binding z-score stood at 0.938 in assay [7], 1.15 in assay [8] and 1.35 in [9].
For CCTTACGGGTCACAGACAGGTTATAGCATTTGGA, the PBM binding z-score is 3.16 in [1]; 5.97 in assay [2]; 4.84 in [3]; 1.77 in assay [4]; 5.47 in [5]; 3.03 in assay [6]. The PBM binding z-score in assay [7] turned out to be 0.316; in assay [8], 4.06; in [9], 0.727.
Take TCTTGTAGAACAAAGGTTAAGAAAGCCGAAGCCT: the PBM binding z-score in assay [1] amounted to 1.45; in assay [2] it was 1.55; in assay [3], 0.851; in assay [4], 0.724; in [5] it was 2.32; in [6] it was 1.05. For the same sequence, the PBM binding z-score in [7] is -0.79; in assay [8] it was 1.18; in [9] it was -0.438.
As to TCTGGTTGGTCACGGAGGTCACACACGACGGGTA, the PBM binding z-score in [1] was 4.58; in assay [2], 4.91; in [3] it was 5.28; in assay [4], 0.702; in assay [5] it was 4.97; in [6] it was 3.58. For the same sequence, the PBM binding z-score in [7] came out at 2.93; in assay [8], 5.92; in assay [9] it was 3.66.
On to GCTATTAGTTGAAAGCGCAACCGAATGATTCTCG, for which the PBM binding z-score is -0.696 in assay [1]; -0.258 in assay [2]; -0.0474 in [3]; 0.445 in [4]; -0.166 in assay [5]; -0.508 in [6]. For the same sequence, the values for the PBM binding z-score in assay [7], in assay [8] and in [9] were -0.515, -0.272 and -0.738, respectively.
Consider GGTAGTTGGTCAGTAAAAGGTCACACACCGGTCG, for which the PBM binding z-score in assay [1] was 5.4; in assay [2], 5.49; in assay [3], 4.84; in assay [4], -0.0829; in assay [5], 5.45; in assay [6], 3.72. The values for the PBM binding z-score in assay [7], in assay [8] and in assay [9] were 2.3, 4.11 and 2.2, respectively.
Take TATACAGGGTCGAAGGCCAGAGTACGAATGTCGA: the PBM binding z-score stood at 1.26 in assay [1]; 1.87 in assay [2]; 1.72 in assay [3]; 0.491 in [4]; 2.32 in assay [5]; 1.16 in assay [6]. Besides, the PBM binding z-score is -0.382 in [7], 1.56 in assay [8] and 1.23 in assay [9].
With TCTTGTAGATCAACCGGAGGTTAAGAAAGATCGA, the PBM binding z-score in [1] stood at 0.462; in assay [2] it was 1.22; in [3], 0.219; in assay [4], 0.651; in assay [5] it was 0.914; in assay [6], 1.12. The PBM binding z-score in assay [7] was -0.269; in assay [9], -0.0131.
With GCTTGTAGATCAATGTTAAGAAAGACTAAGCTAA, the PBM binding z-score is -0.892 in assay [1]; -0.411 in assay [2]; -0.155 in assay [3]; 0.255 in [4]; -0.609 in assay [5]; -0.166 in assay [6]. The PBM binding z-score in assay [7] is -1.2; in assay [8] it was -0.368; in assay [9], -0.713.
Regarding TTACCAAGGTAAGCTGAGGTCGTTGATCCAACTC, the PBM binding z-score in [1] is 0.571; in assay [2], 0.164; in [3], -0.00347; in assay [4], 0.278; in assay [5], 0.962; in assay [6] it was 4.33. Also, the PBM binding z-score in assay [7] was determined as 1.61; in assay [9] it was 1.65.
For the sequence TATCCTAGGTCATGGGCCAGTATACCACGCGAAC, the PBM binding z-score in [1] turned out to be 3.35; in assay [2] it was 4.47; in assay [3] it was 5.04; in [4] it was 0.933; in [5], 3.99; in [6], 3.54. Also, the PBM binding z-score was 2.41 in [7] and 1.05 in [9].
